Results on three sequences are retold here after paper PMC11006913.

Assay in all cases: PBM; 200 nM protein, PBS
Common to all, as to conditions: dsDNA, one strand shown

One assay addresses T1, VENTX (Homo sapiens, UniProt O95231 78-163, R121Q).
T1 sequence: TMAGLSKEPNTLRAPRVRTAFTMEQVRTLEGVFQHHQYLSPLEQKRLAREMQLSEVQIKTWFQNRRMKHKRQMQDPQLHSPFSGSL

The target of assay [1] is HOXA4 (Homo sapiens, UniProt Q00056 201-287, W262R).
Assay [2] has as its target HOXA7 (Homo sapiens, UniProt P31268 116-202).
Assay [3] has as its target ALX4 (Homo sapiens, UniProt Q9H161 200-286).
For assay [4], the target named is PRRX1 (Homo sapiens, UniProt P54821 80-166, F113S).
Chain of PRRX1 (Homo sapiens, UniProt P54821 80-166, F113S) (P54821 80-166 F113S): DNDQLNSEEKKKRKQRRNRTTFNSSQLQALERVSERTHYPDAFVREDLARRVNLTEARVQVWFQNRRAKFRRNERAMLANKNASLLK
The target in assay [5] is HOXB6 (Homo sapiens, UniProt P17509 132-218, K202E).
Chain of HOXB6 (Homo sapiens, UniProt P17509 132-218, K202E) (P17509 132-218 K202E): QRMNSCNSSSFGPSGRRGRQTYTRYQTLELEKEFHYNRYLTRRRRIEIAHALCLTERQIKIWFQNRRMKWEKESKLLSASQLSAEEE
Assay [6] concerns the target ALX4 (Homo sapiens, UniProt Q9H161 200-286, Q225E).
For assay [7], the target named is HOXA2 (Homo sapiens, UniProt O43364 129-215, R185T).
Chain of HOXA2 (Homo sapiens, UniProt O43364 129-215, R185T) (O43364 129-215 R185T): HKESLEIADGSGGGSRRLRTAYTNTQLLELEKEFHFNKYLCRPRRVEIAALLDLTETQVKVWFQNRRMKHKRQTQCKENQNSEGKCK
The target of assay [8] is MSX2 (Homo sapiens, UniProt P35548 130-214, R199I).
Chain of MSX2 (Homo sapiens, UniProt P35548 130-214, R199I) (P35548 130-214 R199I): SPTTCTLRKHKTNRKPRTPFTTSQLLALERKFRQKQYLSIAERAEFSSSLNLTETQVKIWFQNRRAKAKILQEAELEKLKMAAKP
Assay [9] has as its target HOXA2 (Homo sapiens, UniProt O43364 129-215, R185K).
For assay [10], the target named is HOXA4 (Homo sapiens, UniProt Q00056 201-287).
Chain of HOXA4 (Homo sapiens, UniProt Q00056 201-287) (Q00056 201-287): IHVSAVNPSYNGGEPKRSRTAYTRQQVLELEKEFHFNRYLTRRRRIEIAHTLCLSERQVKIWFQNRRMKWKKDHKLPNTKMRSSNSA
Assay [11] deals with MSX2 (Homo sapiens, UniProt P35548 130-214).
Chain of MSX2 (Homo sapiens, UniProt P35548 130-214) (P35548 130-214): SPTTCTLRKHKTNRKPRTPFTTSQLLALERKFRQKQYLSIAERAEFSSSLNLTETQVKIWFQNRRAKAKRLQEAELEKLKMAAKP
Assay [12] deals with MSX2 (Homo sapiens, UniProt P35548 130-214, F161Y).
Chain of MSX2 (Homo sapiens, UniProt P35548 130-214, F161Y) (P35548 130-214 F161Y): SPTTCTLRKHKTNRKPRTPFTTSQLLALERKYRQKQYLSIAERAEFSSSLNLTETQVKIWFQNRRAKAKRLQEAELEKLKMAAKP
For assay [13], the target named is VAX1 (Homo sapiens, UniProt Q5SQQ9 86-172, T142I).
Chain of VAX1 (Homo sapiens, UniProt Q5SQQ9 86-172, T142I) (Q5SQQ9 86-172 T142I): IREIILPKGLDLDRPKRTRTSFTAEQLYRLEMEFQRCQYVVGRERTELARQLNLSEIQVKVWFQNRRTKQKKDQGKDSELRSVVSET
The target of assay [14] is HOXA7 (Homo sapiens, UniProt P31268 116-202, W177C).
Chain of HOXA7 (Homo sapiens, UniProt P31268 116-202, W177C) (P31268 116-202 W177C): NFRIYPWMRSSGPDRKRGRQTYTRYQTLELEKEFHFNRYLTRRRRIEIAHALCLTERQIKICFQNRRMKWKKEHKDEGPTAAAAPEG
The target in another assay is ALX1 (Homo sapiens, UniProt Q15699 118-204).
Chain of ALX1 (Q15699 118-204): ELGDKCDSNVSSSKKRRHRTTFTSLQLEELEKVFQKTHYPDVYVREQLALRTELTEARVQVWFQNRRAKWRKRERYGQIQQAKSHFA
Assay [15] addresses HOXA4 (Homo sapiens, UniProt Q00056 201-287, W262F).
In assay [16] the target is PRRX1 (Homo sapiens, UniProt P54821 80-166).
Chain of PRRX1 (Homo sapiens, UniProt P54821 80-166) (P54821 80-166): as the sequence (P54821 80-166 F113S) above, with S34F counted along it
Assay [17] concerns the target VAX1 (Homo sapiens, UniProt Q5SQQ9 86-172, K157R).
Assay [18] has as its target HOXB6 (Homo sapiens, UniProt P17509 132-218).

Chain of HOXA4 (Homo sapiens, UniProt Q00056 201-287, W262F) (Q00056 201-287 W262F): as the sequence (Q00056 201-287) above, with W62F counted along it
Chain of HOXA4 (Homo sapiens, UniProt Q00056 201-287, W262R) (Q00056 201-287 W262R): as the sequence (Q00056 201-287) above, with W62R counted along it
Chain of HOXB6 (Homo sapiens, UniProt P17509 132-218) (P17509 132-218): as the sequence (P17509 132-218 K202E) above, with E71K counted along it
Chain of HOXA2 (Homo sapiens, UniProt O43364 129-215, R185K) (O43364 129-215 R185K): as the sequence (O43364 129-215 R185T) above, with T57K counted along it
Chain of VAX1 (Homo sapiens, UniProt Q5SQQ9 86-172, K157R) (Q5SQQ9 86-172 K157R): as the sequence (Q5SQQ9 86-172 T142I) above, with I57T, K72R counted along it
Chain of ALX4 (Homo sapiens, UniProt Q9H161 200-286, Q225E) (Q9H161 200-286 Q225E): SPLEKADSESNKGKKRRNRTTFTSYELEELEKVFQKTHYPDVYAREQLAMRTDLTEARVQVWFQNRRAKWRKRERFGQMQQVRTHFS
Chain of ALX4 (Homo sapiens, UniProt Q9H161 200-286) (Q9H161 200-286): as the sequence (Q9H161 200-286 Q225E) above, with E26Q counted along it
Chain of HOXA7 (Homo sapiens, UniProt P31268 116-202) (P31268 116-202): as the sequence (P31268 116-202 W177C) above, with C62W counted along it

With GATAATTA, the binding signal with VENTX was 12.5 upbm affinity estimate (log intensity, higher = more binding, comparable within an allelic series); with HOXA4 [1], 11 upbm affinity estimate (log intensity, higher = more binding, comparable within an allelic series); with HOXA7 [2], 12.2 upbm affinity estimate (log intensity, higher = more binding, comparable within an allelic series); with ALX4 [3] it was 14.4 upbm affinity estimate (log intensity, higher = more binding, comparable within an allelic series); in the assay with PRRX1 [4], 12 upbm affinity estimate (log intensity, higher = more binding, comparable within an allelic series); with HOXB6 [5] it was 10.2 upbm affinity estimate (log intensity, higher = more binding, comparable within an allelic series). The binding signal is 14.1 upbm affinity estimate (log intensity, higher = more binding, comparable within an allelic series) with ALX4 [6]; 13.9 upbm affinity estimate (log intensity, higher = more binding, comparable within an allelic series) in the assay with HOXA2 [7]; 13.3 upbm affinity estimate (log intensity, higher = more binding, comparable within an allelic series) with MSX2 [8]; 13.8 upbm affinity estimate (log intensity, higher = more binding, comparable within an allelic series) in the assay with HOXA2 [9]; 14.3 upbm affinity estimate (log intensity, higher = more binding, comparable within an allelic series) in the assay with HOXA4 [10]; 14.1 upbm affinity estimate (log intensity, higher = more binding, comparable within an allelic series) with MSX2 [11]. Also, the binding signal is 13.7 upbm affinity estimate (log intensity, higher = more binding, comparable within an allelic series) with MSX2 [12]; 13.8 upbm affinity estimate (log intensity, higher = more binding, comparable within an allelic series) with VAX1 [13]; 9.01 upbm affinity estimate (log intensity, higher = more binding, comparable within an allelic series) with HOXA7 [14]; 12.8 upbm affinity estimate (log intensity, higher = more binding, comparable within an allelic series) with ALX1; 12.6 upbm affinity estimate (log intensity, higher = more binding, comparable within an allelic series) with HOXA4 [15]; 13.7 upbm affinity estimate (log intensity, higher = more binding, comparable within an allelic series) with PRRX1 [16]. The binding signal with VAX1 [17] was 13.7 upbm affinity estimate (log intensity, higher = more binding, comparable within an allelic series); with HOXB6 [18], 12.5 upbm affinity estimate (log intensity, higher = more binding, comparable within an allelic series).

With AATAATTA, the binding signal in the assay with VENTX is 12 upbm affinity estimate (log intensity, higher = more binding, comparable within an allelic series); with HOXA4 [1], 10.9 upbm affinity estimate (log intensity, higher = more binding, comparable within an allelic series); with HOXA7 [2], 11.9 upbm affinity estimate (log intensity, higher = more binding, comparable within an allelic series); with ALX4 [3], 14.2 upbm affinity estimate (log intensity, higher = more binding, comparable within an allelic series); with PRRX1 [4] it was 11.7 upbm affinity estimate (log intensity, higher = more binding, comparable within an allelic series); in the assay with HOXB6 [5] it was 10.2 upbm affinity estimate (log intensity, higher = more binding, comparable within an allelic series). In addition, the binding signal was 13.7 upbm affinity estimate (log intensity, higher = more binding, comparable within an allelic series) with ALX4 [6]; 13.5 upbm affinity estimate (log intensity, higher = more binding, comparable within an allelic series) in the assay with HOXA2 [7]; 13.1 upbm affinity estimate (log intensity, higher = more binding, comparable within an allelic series) in the assay with MSX2 [8]; 13.6 upbm affinity estimate (log intensity, higher = more binding, comparable within an allelic series) with HOXA2 [9]; 14.2 upbm affinity estimate (log intensity, higher = more binding, comparable within an allelic series) in the assay with HOXA4 [10]; 14 upbm affinity estimate (log intensity, higher = more binding, comparable within an allelic series) in the assay with MSX2 [11]. Moreover, the binding signal with MSX2 [12] was 13.6 upbm affinity estimate (log intensity, higher = more binding, comparable within an allelic series); in the assay with VAX1 [13], 13.4 upbm affinity estimate (log intensity, higher = more binding, comparable within an allelic series); with HOXA7 [14], 9.07 upbm affinity estimate (log intensity, higher = more binding, comparable within an allelic series); with ALX1 it was 12.5 upbm affinity estimate (log intensity, higher = more binding, comparable within an allelic series); with HOXA4 [15], 12.2 upbm affinity estimate (log intensity, higher = more binding, comparable within an allelic series); in the assay with PRRX1 [16], 13.5 upbm affinity estimate (log intensity, higher = more binding, comparable within an allelic series). Besides, the binding signal is 13.4 upbm affinity estimate (log intensity, higher = more binding, comparable within an allelic series) in the assay with VAX1 [17] and 12.3 upbm affinity estimate (log intensity, higher = more binding, comparable within an allelic series) with HOXB6 [18].

Regarding ATAATTAT, the binding signal with VENTX was 11.9 upbm affinity estimate (log intensity, higher = more binding, comparable within an allelic series); in the assay with HOXA4 [1], 10.9 upbm affinity estimate (log intensity, higher = more binding, comparable within an allelic series); with HOXA7 [2] it was 12 upbm affinity estimate (log intensity, higher = more binding, comparable within an allelic series); in the assay with ALX4 [3], 14.2 upbm affinity estimate (log intensity, higher = more binding, comparable within an allelic series); with PRRX1 [4], 11.7 upbm affinity estimate (log intensity, higher = more binding, comparable within an allelic series); in the assay with HOXB6 [5] it was 10.3 upbm affinity estimate (log intensity, higher = more binding, comparable within an allelic series). Also, the binding signal is 13.7 upbm affinity estimate (log intensity, higher = more binding, comparable within an allelic series) with ALX4 [6]; 13.6 upbm affinity estimate (log intensity, higher = more binding, comparable within an allelic series) with HOXA2 [7]; 12.9 upbm affinity estimate (log intensity, higher = more binding, comparable within an allelic series) in the assay with MSX2 [8]; 13.8 upbm affinity estimate (log intensity, higher = more binding, comparable within an allelic series) with HOXA2 [9]; 14.3 upbm affinity estimate (log intensity, higher = more binding, comparable within an allelic series) with HOXA4 [10]; 14 upbm affinity estimate (log intensity, higher = more binding, comparable within an allelic series) with MSX2 [11]. The binding signal was 13.6 upbm affinity estimate (log intensity, higher = more binding, comparable within an allelic series) with MSX2 [12]; 13.3 upbm affinity estimate (log intensity, higher = more binding, comparable within an allelic series) with VAX1 [13]; 9.06 upbm affinity estimate (log intensity, higher = more binding, comparable within an allelic series) in the assay with HOXA7 [14]; 12.5 upbm affinity estimate (log intensity, higher = more binding, comparable within an allelic series) in the assay with ALX1; 12.1 upbm affinity estimate (log intensity, higher = more binding, comparable within an allelic series) with HOXA4 [15]; 13.6 upbm affinity estimate (log intensity, higher = more binding, comparable within an allelic series) with PRRX1 [16]. The binding signal in the assay with VAX1 [17] is 13.3 upbm affinity estimate (log intensity, higher = more binding, comparable within an allelic series); in the assay with HOXB6 [18], 12.4 upbm affinity estimate (log intensity, higher = more binding, comparable within an allelic series).
